# PubChem BioAssay
# Where “and” joins values, the source holds several entries; their conditions need not be identical. Identical values can stand only once.
# Molecular target: Torsin-1A-interacting protein 2 (Homo sapiens) (UniProt Q8NFQ8)
# Assay: LULL1 binders on small-molecule microarray, primary screen, cell lysate, human LULL1 lysate, 635/667 nm fluorescence (AID 1092);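 note: probe is lysate of COS7 cells overexpressing human LULL1; score merges per-feature 667 nm fluorescence with signal-to-noise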
# Settings: hLULL1 lysate binding, 635 nm fluorescence, higher = more signal
# Sequence of Torsin-1A-interacting protein 2 (Homo sapiens) (Q8NFQ8 whole entry, looked up): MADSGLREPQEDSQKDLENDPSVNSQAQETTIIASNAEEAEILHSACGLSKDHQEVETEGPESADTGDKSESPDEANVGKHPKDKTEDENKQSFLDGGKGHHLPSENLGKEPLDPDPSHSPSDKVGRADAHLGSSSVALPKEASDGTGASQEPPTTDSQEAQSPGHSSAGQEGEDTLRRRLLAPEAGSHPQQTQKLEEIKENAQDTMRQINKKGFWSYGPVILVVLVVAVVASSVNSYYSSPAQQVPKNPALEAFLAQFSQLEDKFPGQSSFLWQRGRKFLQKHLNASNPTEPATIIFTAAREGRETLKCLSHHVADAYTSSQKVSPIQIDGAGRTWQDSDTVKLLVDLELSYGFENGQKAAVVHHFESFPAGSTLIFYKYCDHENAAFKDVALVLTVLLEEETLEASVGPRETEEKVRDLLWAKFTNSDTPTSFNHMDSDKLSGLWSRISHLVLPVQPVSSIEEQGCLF
row,SMILES,composite z-score
1,C=CCN(CCCC)C(=O)C1N(c2ccc(CCO)cc2)C(=O)C2C(C(=O)O)C3C=CC21O3 (stereo not given),-1.07 and 0.53
2,COC(=O)C1=C(C)N(Cc2ccccc2)C2=C3C(=O)N(c4ccccc4)C(=O)[C@@H]3[C@@](O)(C(=O)OC)C(=O)N2[C@@H]1c1ccccc1,0.806 and 1.46
3,CCC[C@@H]1C[C@@]1(CCC)[C@@H](NC(=O)c1ccc(-c2ccccc2)cc1)c1cccc(Cl)c1,0.678 and 3.32
4,C=CCN(C(=O)C(c1cccs1)N(C(=O)/C=C\C(=O)O)c1ccc(CCO)cc1)C(C)(C)C (stereo not given),3.58 and 3.17
5,C=CCN(Cc1ccccc1)C(=O)C1N(CCCCCCO)C(=O)C2C(C(=O)O)C3C=CC21O3 (stereo not given),1.83 and 1.79
6,COc1ccc(COC(=O)NN=C2C[C@@H](O)[C@@H](O)[C@@H]3[C@@H]4C(=O)N(C(C)(C)C)C(=O)[C@@H]4CC[C@H]23)cc1,2.14
7,O=C1NC(=O)C2C1C=CC(C(O)c1ccc([N+](=O)[O-])cc1)N2Nc1ccc(Cl)cc1Cl (stereo not given),3.3 and 3.03
8,COC(=O)C1=C(C)N(Cc2ccccc2)C2=C3C(=O)CCC[C@@H]3[C@@](O)(C(=O)OC)C(=O)N2[C@@H]1c1ccccc1,0.0102 and 0.0556
9,C[N+](C)(C)CCCCNC(=O)[C@H]1C[C@H]2C(=O)N[C@@H](CCCC[N+](C)(C)C)C(=O)N2[C@H]1c1cccc(OCCO)c1,2.58 and 1.78
10,C=CCN(CCCCC)C(=O)C1N(c2ccc(CCO)cc2)C(=O)C2C(C(=O)O)C3C=CC21O3 (stereo not given),-0.379 and 0.173
11,CC(C)C(=O)N[C@@H]1CCCN1C(=O)C=Cc1ccccc1,0.783
12,C[C@@H](ON=C1[C@H]2CCn3c(=O)n(-c4ccccc4)c(=O)n3[C@H]2[C@H](O)[C@@H]2O[C@H]12)c1cn([C@H](CO)Cc2ccccc2)nn1,0.61
13,C=CCN1C(=O)[C@]2(O[C@H](CCn3cc(CCO)nn3)[C@@H]([Si](C)(C)c3ccc(OC)cc3)[C@@H]2C)c2cc(N3C(=O)c4cccc5cccc3c45)ccc21,1.73 and 1.57
14,COC(=O)[C@@]1(Cc2ccc(F)cc2)[C@H]2c3cc(C(=O)N4CCCC4)n(Cc4c(CO)[nH]cc(C)c4=O)c3C[C@H]2CN1C(=O)c1ccccc1,3.29 and 3.28
15,C=CCN(CCCCC)C(=O)C1N(c2c(Cl)cccc2CO)C(=O)C2C(C(=O)O)C3C=CC21O3 (stereo not given),-0.445 and -0.75
16,C=CCN(C(=O)C1N(c2c(Cl)cccc2CO)C(=O)C2C(C(=O)O)C3C=CC21O3)C(C)(C)C (stereo not given),0.893 and -1.28
17,COC(=O)[C@@]1(Cc2ccc(OC)cc2)[C@H]2c3cc(C(=O)N(C)C)n(Cc4ccc(O)c(OC)c4)c3C[C@H]2CN1C(=O)c1ccccc1,3.65 and 3.34
18,C=CCN(C(=O)C1N(C(C)(C)CO)C(=O)C2C(C(=O)O)C3C=CC21O3)c1ccc(OC)cc1 (stereo not given),0.841 and 0.2
19,C[N+](C)(C)CCCCNC(=O)[C@@H]1C[C@@H]2C(=O)N[C@@H](CCCC[N+](C)(C)C)C(=O)N2[C@@H]1c1cccc(OCCO)c1,0.864 and 2.09
20,CCCC[C@@H]1CN2[C@@H](CC[C@@H](C)[C@@H]2c2ccc(Br)cc2)C(=O)O1,1.93 and 1.44
21,CCN1C(=O)[C@H]2[C@H]3[C@H](O)[C@H](O)CC(=NOC)[C@@H]3CC[C@H]2C1=O,-0.27
22,C=C[C@H](OC)[C@@H](O)c1ccc(OCCO)cc1,-0.517 and -0.64
23,COC(=O)C1=C(C)N(Cc2ccccc2)[C@]23O[C@](C(=O)OC)(C(=O)N2[C@@H]1c1ccccc1)[C@@H](c1ccccc1)[C@@H]3C(=O)c1ccccc1,0.869 and 0.031
24,CCOC(=O)[C@@H]1CC=C2CC1C(=O)N1CCC[C@@H]1[C@H]2O[Si](C)(C)C(C)(C)C (stereo not given in full),-0.664 and -0.302
25,CCOC(=O)[C@@H]1CC2O[C@]23C[C@@H]1C(=O)N1CCC[C@@H]1[C@H]3O[Si](C)(C)C(C)(C)C (stereo not given in full),-1.04 and 0.179
26,Cc1ccc(S(=O)(=O)OC[C@@H]2CN3[C@@H](CC[C@@H](C)[C@@H]3c3ccc(Br)cc3)C(=O)O2)cc1,0.454 and 0.845
27,COC(=O)C1=C(C)N(Cc2ccccc2)[C@]23O[C@](C(=O)OC)(C(=O)N2[C@@H]1c1ccccc1)[C@H]1C(=O)N(c2ccccc2)C(=O)[C@H]13,1.14 and 0.69
28,CCOC(=O)c1ccc(NC(=O)O[C@H]2[C@H](OC(=O)Nc3ccccc3)[C@H](OC(=O)Nc3ccccc3)[C@@H](OC)O[C@@H]2CO)cc1,3.01 and 3.02
29,C[N+](C)(C)CCCCCCNC(=O)[C@H]1C[C@H]2C(=O)N[C@@H](CCCC[N+](C)(C)C)C(=O)N2[C@H]1c1ccc(O)cc1,0.106 and 0.967
30,Cc1ccc(S(=O)(=O)N[C@@H]2COC(=O)CC=C[C@@H](C)[C@@H]3C=C[C@H](O)[C@@H](COC(=O)CC=C[C@H]2C)O3)cc1,-0.0372 and -0.0592
